Measurements as given in the supplement of paper PMC10811239.

Columns and labels:
[1] = test system: LEGO organoid PTCC (PTEN-/-; TP53-/-; CDKN2A-/-; CDKN2B-/-); experiment: bioluminescence (viable cell) signal fold change after vs before treatment, normalised to DMSO (ratio); higher = more tumour cell growth / less inhibition; conditions: 10 µM; treatment time 6 days
Procedure: (§1)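 Luc2-labelled iPSC-derived glioblastoma-like organoids (LEGOs, genotypes PT = PTEN-/-;TP53-/-, PTCC = plus CDKN2A/B-/-, PTN = plus NF1-/-) were treated with 10 uM drug for 6 days (applied every other day) at 37 C. Bioluminescence imaging was done before treatment and 2 days after the last dose. BLI signals were normalised to the DMSO control on the same day and then to the pre-treatment signal (N=3).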

[2] = test system: LEGO organoid PTN (PTEN-/-; TP53-/-; NF1-/-); experiment: as above; conditions: 10 µM; treatment time 6 days
Procedure: as §1

Compound	bioluminescence [1]	bioluminescence [2]
C[C@]12C=CC(=O)C=C1CC[C@@H]1[C@@H]2[C@@H](O)C[C@@]2(C)[C@H]1CC[C@]2(O)C(=O)CO [Prednisolone]	1.29	1.71
C/C(O)=C(\C#N)C(=O)Nc1ccc(C(F)(F)F)cc1 [Teriflunomide]	0.469	2.32
CC[C@H](C)C(=O)O[C@H]1C[C@@H](C)C=C2C=C[C@H](C)[C@H](CC[C@@H]3C[C@@H](O)CC(=O)O3)[C@H]21 [Lovastatin]	1.02	0.3
CN(C)CCC=C1c2ccccc2COc2ccccc21.Cl [Doxepin hydrochloride]	1.05	0.742
C[C@]12CC[C@@H]3c4ccc(O)cc4CC[C@H]3[C@@H]1CC[C@@H]2O [Estradiol]	0.435	1.18
CS(=O)(=O)c1ccc(C2=C(c3ccccc3)C(=O)OC2)cc1 [Rofecoxib]	0.638	2.18
FC(F)(F)C(Cl)Br (stereo unspecified) [Anestan]	0.664	1.3
CN(C)C(=N)NC(=N)N [Metformin]	1.89	2.37
C[C@@H]1COCCN1c1cc(C2([S@](C)(=N)=O)CC2)nc(-c2ccnc3[nH]ccc23)n1 [Ceralasertib]	1.4	0.823
C[C@@H](Oc1cc(-c2cnn(C3CCNCC3)c2)cnc1N)c1c(Cl)ccc(F)c1Cl [Crizotinib]	0.43	0.303
CC1(C)S[C@@H]2[C@H](NC(=O)[C@H](N)c3ccc(O)cc3)C(=O)N2[C@H]1C(=O)O.O.O.O [Amoxicillin trihydrate]	2.36	0.841
N=C(N)NCCCC[C@@H]1NC(=O)CCSSC[C@@H](C(N)=O)NC(=O)[C@@H]2CCCN2C(=O)[C@H](Cc2c[nH]c3ccccc23)NC(=O)[C@H](CC(=O)O)NC(=O)CNC1=O [Eptifibatide]	0.768	0.917
Cc1c(C)c2c(c(C)c1O)CC[C@@](C)(CCC[C@H](C)CCC[C@H](C)CCCC(C)C)O2 [α-Vitamin E]	1.41	2.48
Cc1cc2c(s1)Nc1ccccc1N=C2N1CCN(C)CC1 [Olanzapine]	0.712	1.81
NC(=O)c1cnccn1 [Pyrazinamide]	1.24	1.72
Cl.O=C1CN2Cc3c(ccc(Cl)c3Cl)NC2=N1 [Anagrelide hydrochloride]	0.834	1
CCCCS(=O)(=O)N[C@@H](Cc1ccc(OCCCCC2CCNCC2)cc1)C(=O)O [Tirofiban]	1.21	0.848
O=C(CCCN1CCC(O)(c2ccc(Cl)cc2)CC1)c1ccc(F)cc1 [Haloperidol]	0.956	0.771
NC(=O)N1c2ccccc2C=Cc2ccccc21 [Carbamazepine]	0.95	1.42
Cc1cc(C)cc(OCC2CNC(=O)O2)c1 (stereo unspecified) [Metaxalone]	1.35	1.62
COCCCC/C(=N\OCCN)c1ccc(C(F)(F)F)cc1.O=C(O)/C=C\C(=O)O [Fluvoxamine maleate]	0.792	1.47
CN(C)CC(c1ccc(O)cc1)C1(O)CCCCC1.O=C(O)CCC(=O)O (stereo unspecified) [Desvenlafaxine succinate hydrate]	0.582	0.536
CNCC[C@@H](Oc1ccccc1C)c1ccccc1.Cl [Atomoxetine hydrochloride]	1.04	1.97
CC/C(=C(\c1ccccc1)c1ccc(OCCN(C)C)cc1)c1ccccc1.O=C(O)CC(O)(CC(=O)O)C(=O)O [Tamoxifen Z-isomer citrate]	1.41	6.34
CC(=O)OCC[N+](C)(C)C.[Cl-] [Acetylcholine chloride]	1.09	1.15
N[C@@H](Cc1ccc(O)c(O)c1)C(=O)O [Levodopa]	1.76	1.33
NC(=O)N[C@@H](CCC(=O)O)C(=O)O [Carglumic Acid]	0.631	1.55

Compound	bioluminescence [1]	bioluminescence [2]
CCc1c(C)[nH]c2c1C(=O)C(CN1CCOCC1)CC2.Cl (stereo unspecified) [Molindone hydrochloride]	1.39	1.2
Cl.O=C1c2cccc3c2[C@H](CCC3)CN1[C@@H]1CN2CCC1CC2 [Palonosetron hydrochloride]	0.952	1.4
CCOC(=O)N1CC\C(CC1)=C1\c2ccc(Cl)cc2CCc2cccnc12 [Loratadine]	1.05	1.36
N[C@H](C(=O)O)[C@H](O)c1ccc(O)c(O)c1 [Droxidopa]	2.59	3.13
C[C@@](Cc1ccc(O)c(O)c1)(NN)C(=O)O.O [Carbidopa Hydrate]	0.96	1.55
Cc1ccnc2c1NC(=O)c1cccnc1N2C1CC1 [Nevirapine]	0.901	1.73
C[C@H](C(=O)O)c1cccc(C(=O)c2ccccc2)c1 [(S)-(+)-Ketoprofen]	1.1	0.728
CN(Cc1cnc2nc(N)nc(N)c2n1)c1ccc(C(=O)N[C@@H](CCC(=O)O)C(=O)O)cc1 [Methotrexate]	1.34	0.813
Oc1c(I)cc(Cl)c2cccnc12 [Clioquinol]	1.47	2.47
C#CCN[C@@H]1CCc2ccccc21.CS(=O)(=O)O [Rasagiline Mesylate]	2.02	1.25
CCc1cc2c(cc1N1CCC(N3CCOCC3)CC1)C(C)(C)c1[nH]c3cc(C#N)ccc3c1C2=O.Cl [Alectinib hydrochloride]	0.838	1.36
CN(C)CCc1c[nH]c2ccc(Cn3cncn3)cc12.O=C(O)c1ccccc1 [Rizatriptan benzoate]	1.84	0.666
C[C@@H](O[C@H]1OCCN(Cc2nc(=O)[nH][nH]2)[C@H]1c1ccc(F)cc1)c1cc(C(F)(F)F)cc(C(F)(F)F)c1 [Aprepitant]	0.644	1.21
O=C(O)Cc1ccccc1Nc1c(Cl)cccc1Cl [Diclofenac]	1.13	1.13
O=C(O)c1cccnc1 [Niacin]	2.03	1.59
CO[C@H]1C(=O)[C@]2(C)[C@@H](OC)C[C@H]3OC[C@@]3(OC(C)=O)[C@H]2[C@H](OC(=O)c2ccccc2)[C@]2(O)C[C@H](OC(=O)[C@H](O)[C@@H](NC(=O)OC(C)(C)C)c3ccccc3)C(C)=C1C2(C)C [Cabazitaxel]	7.3	0.429
N#Cc1ccc2[nH]cc(CCCCN3CCN(c4ccc5oc(C(N)=O)cc5c4)CC3)c2c1 [Vilazodone]	1.83	0.898
CNS(=O)(=O)Cc1ccc2[nH]cc(CCN(C)C)c2c1.O=C(O)CCC(=O)O [Sumatriptan succinate]	0.433	1.05
CN1[C@@H]2CC[C@H]1C[C@@H](OC(c1ccccc1)c1ccccc1)C2.CS(=O)(=O)O [Benztropine mesylate]	0.793	0.419
COc1ccc2c(c1)c(CC(=O)O)c(C)n2C(=O)c1ccc(Cl)cc1 [Indometacin]	1.24	1.76
Cc1cn([C@H]2C=C[C@@H](CO)O2)c(=O)[nH]c1=O [Stavudine]	0.83	0.812
Cl.N=C(N)NC(=O)Cc1c(Cl)cccc1Cl [Guanfacine hydrochloride]	1.24	0.496
C[C@]12CCC3=C4CCC(=O)C=C4CC[C@H]3[C@@H]1CC[C@@]2(O)CC#N [Dienogest]	3.61	0.658
Cl.NC12CC3CC(CC(C3)C1)C2 [Amantadine hydrochloride]	1.07	3.32
CCOC(=O)OC(C)OC(=O)[C@@H]1N2C(=O)[C@@H](NC(=O)[C@H](N)c3ccccc3)[C@H]2SC1(C)C.Cl (stereo partly specified) [Bacampicillin hydrochloride]	1.35	3.29
Cc1ccccc1C(OCCN(C)C)c1ccccc1.O=C(O)CC(O)(CC(=O)O)C(=O)O (stereo unspecified) [Orphenadrine Citrate]	2.65	0.98
